Values joined by “and” are separate entries in the source; they are usually repeats but may differ in a detail not shown here. Equal entries are not always repeated. Inconclusive results are not listed. A number with no mark means an inactive call. Active and inactive are the calls of the source. The call rests on the fitted dose curve; in most records, active means well fitted cell-killing curve with a large enough effect in the repeat runs; inconclusive means weak or mixed curves, or effect the other way; inactive means no such curve, though single readings can be large or run the other way.
Experiment: qHTS assay to identify small molecule antagonists of the thyroid receptor (TR) signaling pathway - cell viability counter screen (AID 743064); further: nearly all actives have a fitted effect of over 50% in size
Conditions: GH3.TRE-Luc viability, CellTiter-Fluor, 24 h; series mostly up to 70.3 µM; activity change, negative = cytotoxic: at the top concentration
Excerpt: National Center for Advancing Translational Sciences [NCATS]
NIH Chemical Genomics Center [NCGC]
U.S. Environmental Protection Agency [EPA]
National Institutes of Environmental Health Sciences [NIEHS]
National Toxicology Program [NTP]
U.S. Food and Drug Administration [FDA]
Thyroid receptor (TR), a nuclear hormone receptor, plays an important role in development, proliferation, differentiation, metabolism, brain function, and cardiovascular system. […] To profile the Tox21 10K compound library in TR signaling, a cell-based GH3-TRE-Luc assay (GH3.TRE-Luc cell line, developed by the laboratory of Dr. Albertinka J. Murk, Wageningen University) was used to measure the inhibition of TR. GH3 (rat pituitary tumor) cells stably expressing a TR activity sensor consisting of two TR response elements and a luciferase reporter gene. The cytotoxicity of the Tox21 compound library against the GH3.TRE-Luc cell line was tested in parallel by measuring the cell viability using CellTiter-Fluor assay (Promega, Madison, WI) in the same wells.
Tox21 Assay Protocol Summary:
GH3.TRE-Luc cells were dispensed at 1500 cells/4 uL/well into 1536-well white solid bottom plates using a Multidrop Combi dispenser (Thermo Fisher Scientific Inc., Waltham, MA). After the assay plates were incubated at 37 C for 4 hours, 23 nL of library compound or DMSO controls was transferred to the assay plates by a pintool station (Kalypsys, San Diego, CA), followed by addition of 1 ul of T3 (1 nM, final concentration in the wells) to stimulate TR transactivation. The assay plates were incubated at 37 C for 23.5 h, and then 1 uL of CellTiter-Fluor reagent (Promega, Madision, WI) of measuring cytotoxicity was added to each well using a Bioraptr Flying Reagent Dispenser (FRD) workstation (Beckman Coulter, Indianapolis, IN, USA). The plates were incubated at 37C and 5% CO2 for additional 30 min, and fluorescence intensity was measured by a ViewLux plate reader (PerkinElmer, Shelton, CT).
On the % scale 0 is the no-effect control and ±100 the full control effect; potency means the concentration at half of the fitted maximal effect.

| SMILES | activity change, negative = cytotoxic | Potency |
| --- | --- | --- |
| CC(=O)Nc1ccccc1C | -8.67% [at 95 µM] |  |
| CO[C@H]1O[C@H](CO)[C@@H](O)[C@H](O)[C@H]1O | 0.203% |  |
| Cc1cc(OI)c(C(C)C)cc1-c1cc(C(C)C)c(OI)cc1C | 9.64% |  |
| CO[Si](C)(OC)OC | 0% |  |
| OCC1CC=CCC1 (stereo not given) | 16.6% |  |
| O=C(/C=C/c1ccccc1)OCCCc1ccccc1 | 15.2% |  |
| CCC(C)=O | 2.3% |  |
| CCCCC(CC)C(=O)OCCOCCOCCOCCOC(=O)C(CC)CCCC (stereo not given) | -9.35% |  |
| CC1(C)C(=O)N(Br)C(=O)N1Cl | -10.7% |  |
| Nc1ccc(C(=O)OCCCOC(=O)c2ccc(N)cc2)cc1 | -1.76% |  |
| NC(=O)Nc1ccc(Cl)cc1 | 2.27% |  |
| CC(C)(CCl)c1ccccc1 | -4.92% |  |
| OC/C(Br)=C(\Br)CO | -3.95% |  |
| COCC(O)CO (stereo not given) | -3.55% [at 95 µM] |  |
| Cc1nc2ccccn2c(=O)c1CCN1CCC(C(=O)c2ccc(F)cc2)CC1 | -23.2% |  |
| CC1=NN(c2ccc(C(=O)O)cc2)C(=O)C1 | 4.1% |  |
| CCC(C(=O)OCCOCCN(CC)CC)c1ccccc1 (stereo not given) | -10.2% |  |
| C1COCO1 | 1.91% |  |
| O=C(CCCCCCC(=O)Nc1ccccc1)NO |  | 3.35 µM (active) and 2.11 µM (active) |
| C[C@@H]1C[C@H]2[C@@H]3CCC4=CC(=O)C=C[C@]4(C)[C@@]3(F)[C@@H](O)C[C@]2(C)[C@H]1C(=O)CO | 3.6% |  |

| SMILES | activity change, negative = cytotoxic | Potency |
| --- | --- | --- |
| CCOC(=O)CC(=O)C(=O)OCC | 21.2% |  |
| CC(Cl)C(Cl)Cl (stereo not given) | 2.67% |  |
| Cc1cc(O)c(C(C)C)cc1Cl | 11.6% |  |
| CSc1ccc(Oc2ccc(S(N)(=O)=O)cc2CN(C)C)cc1C |  | 54.5 µM (active) |
| Cc1nc2ccccc2s1 | 13.8% [at 95 µM] |  |
| CC(COc1ccc(C(C)(C)C)cc1)OS(=O)OCCCl (stereo not given) | -3.1% [at 95 µM] |  |
| CCc1cccc(N(C)C(N)=Nc2cccc3ccccc23)c1 |  | 18.8 µM (active) |
| C=CC(C)(O)CCCC(C)CCCC(C)CCCC(C)C (stereo not given) | 18.9% |  |
| Brc1cc(-c2ccc(Br)c(Br)c2Br)cc(Br)c1Br | -19.7% |  |
| CCC(C(=O)OCCN(CC)CC)c1ccccc1 (stereo not given) | -0.18% |  |
| CC(C)CCCCCOC(=O)CCCCC(=O)OCCCCCC(C)C | -3.89% |  |
| O=Cc1c(Cl)cccc1Cl | 3.98% [at 95 µM] |  |
| CCCOC(=O)c1ccc(C(=O)OCCC)nc1 | 25.5% |  |
| Oc1cc(O)c(Cl)cc1Cl | 15.7% [at 95 µM] |  |
| C[N+]1(C)CCC(=C(c2ccccc2)c2ccccc2)CC1 | 20.9% [at 32.5 µM] |  |
| C[Si]1(C)O[Si](C)(C)O[Si](C)(C)O1 | 5.54% |  |
| CCCCC(CC)CNCC(CC)CCCC (stereo not given) | -0.199% |  |
| C[N+](C)(C)CCOC(N)=O | 15.9% |  |
| [O]=[Bi] | 1.51% [at 8.44 µM] |  |
| O=C(CS)OCCOC(=O)CS | -16.1% |  |
